Among the data in PubChem BioAssay AID1568 (National Center for Advancing Translational Sciences (NCATS), 2009) are Potency values, retold here.

Records with an inconclusive call do not appear. A call without a number means that no potency is given here. Active and inactive are the calls of the source. Calls come from the whole dose curve; as a rule, active = well fitted curve in the direction sought with a large enough effect; inconclusive = small, poorly fitted or top-dose-only effect, or effect the other way, or another doubt; inactive = no such curve, though single readings can be large or run the other way.

A short description of the assay: Cell Viability Secondary Assay to Characterize qHTS Inhibitors of the Interaction of Thyroid Hormone Receptor and Steroid Receptor Coregulator 2. The note with it: cell viability counter-screen, qHTS titration; series mostly up to 29.9 µM. In outline: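 WRO human follicular thyroid carcinoma cells stably expressing TRbeta and a TRE-luciferase reporter, treated with compounds plus 100nM T3 (final) for 16 h at 37 C. Viability read as ATP content by CellTiter-Glo luminescence.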
Background: Quantitative high-throughput screening tests each substance at several concentrations.
Regarding `COc1cc(C(c2c(C)[nH][nH]c2=O)c2c(C)[nH][nH]c2=O)ccc1OC(=O)c1ccccc1OC`, the Potency result is “inactive”.
As for `Cc1ccc(-c2nc(S(=O)(=O)c3ccc(F)cc3)c(SCC(=O)NCC3CCCO3)o2)cc1` (centres undefined), the entry is “inactive”.
As for `CC(=O)c1cccc(NC(=O)COC(=O)c2ccc(S(C)(=O)=O)c([N+](=O)[O-])c2)c1`, the entry is “inactive”.
For `O=C(O)C1C2C=CC(O2)C1C(=O)Nc1ccc(S(=O)(=O)N2CCc3ccccc32)cc1` (centres undefined) the value was “inactive”; for `Cn1c(CCN2CCCCC2)nc2cc(NS(=O)(=O)c3ccc(Cl)cc3)ccc21`, “inactive”; for `O=c1cc(C23CC4CC(CC(C4)C2)C3)[nH][nH]1`, “inactive”.
As to `CCC(C)NC(=O)COC(=O)c1csc2c1CCCC2` (centres undefined), the Potency result is “inactive”.
For `CCc1ccc2c(c1)c1nc(C)sc1n2CC` the value was “inactive”.
For `O=C(O)/C=C/C(=O)Nc1ccc(SC(F)(F)C(F)(F)C(F)(F)F)cc1` the value was “inactive”; for `Cc1[nH][nH]c(=O)c1C(c1ccc(-c2ccccc2C(=O)O)o1)c1c(C)[nH][nH]c1=O`, “inactive”; for `Cc1nc2c3cc(F)ccc3n(Cc3ccccc3F)c2s1`, “inactive”.
As for `Cc1ccc2c(CC(=O)Nc3c(C(=O)c4ccc(F)cc4)oc4ccccc34)coc2c1C`, the entry is “inactive”.
For `Nc1cccnc1Sc1cc(Cl)c(Cl)cc1Cl`, the Potency entry is “inactive”.
For `Cc1cc2ccccc2n1CCNC(=O)C(C)Oc1ccccc1` (centres undefined), the Potency entry was “inactive”.
For `CC1(C)CC(=O)C(N=Nc2cccc(S(=O)(=O)N3CCOCC3)c2)=C(O)C1` the value was “inactive”.
Turning to `CCOc1ccc(NC(=O)C(c2ccccn2)N(C(=O)CCl)c2ccc(F)cc2)cc1` (centres undefined), the Potency entry was “inactive”.
On to `CN(C(=S)Nc1cccnc1)c1ccc(O)cc1`, for which the Potency entry is “inactive”.
As for `O=C(O)/C=C/C(=O)Nc1ccc(OC(F)(F)F)cc1Br`, the entry is “inactive”; as for `Oc1ccc2ccccc2c1C=NC12CN3CCN(CN(C3)C1)C2`, “inactive”.
Turning to `Cc1cc2c(NC(=O)Nc3ccccc3)cccc2nn1`, the Potency entry was “inactive”.
As for `COc1ccc2c(c1)-c1nc(/N=C/c3c(O)ccc4ccccc34)sc1CC2`, the entry is “inactive”; as for `CN1c2ccccc2C(C)(C)C12C=Nc1c(cc(N3CCOCC3)c3ccccc13)O2` (centres undefined), “inactive”.
For `CCCCCCN=CC1=C(O)CC(C)(C)CC1=O`, the Potency entry is “inactive”.
As for `Cc1cccc(S(=O)(=O)c2cn(Cc3ccccc3)c3cc(N4CCC(C)CC4)c(F)cc3c2=O)c1`, the entry is “inactive”; as for `Cc1cc(C)cc(OCC(=O)NCCc2nc3ccccc3[nH]2)c1`, “inactive”; as for `CCCCOc1ccc(C(=O)CCN2CCOCC2)cc1`, “inactive”.
For `C=CC(=O)OCCOc1ccccc1` the value was “inactive”; for `CCOc1cc(C(c2c(C)[nH][nH]c2=O)c2c(C)[nH][nH]c2=O)ccc1OC(=O)c1cccc([N+](=O)[O-])c1`, “inactive”.
As for `Cc1cc(N=Cc2c(O)ccc3ccccc23)no1`, the entry is “inactive”; as for `Nc1cnccc1C(=O)O`, “inactive”; as for `CCCc1nc2c(=O)n(C)c(=O)nc-2n(C)n1`, 794 nM (active).
Regarding `Cn1cc(/C=C2\SC(=S)N(NC(=O)c3ccccc3)C2=O)c2ccccc21`, the Potency entry was “inactive”.
For `Cc1ccc(OC(=S)Nc2ccc(O)cc2)cc1` the value was “inactive”; for `CCOC(=O)c1cnc2nc(NCc3ccc(OC)c(OC)c3)[nH]n2c1=O`, “inactive”; for `Nc1cc(-c2ccncc2)c[nH]c1=O`, “inactive”.
Take `Cn1c(-c2ccc(=O)[nH]c2)nc2ccccc21`: the Potency result was “inactive”.
For `C=CCNC(=O)/C(C#N)=C\c1cc(Cl)c(OCC)c(OC)c1` the value was “inactive”; for `CCOc1cc(N2CCOCC2)c(OCC)cc1NC(C)C(=O)N1CCN(CC)CC1` (centres undefined), “inactive”; for `COn1c2c(c3c4nonc4ccc31)CCCC2`, “inactive”.
